Data taken from the OligoGym collection.

These sequences were tested against MAPK4 (assay: pooled miR-30 sensor sort-seq; sequence = guide strand). Conditions: shRNA.
Note: reference of the scale not given here.

Row | Sequence | sensor-assay potency score (higher = more potent)
1 | TAAGTTTCTAATGTGTTGCAGG | -0.429
2 | TTGCTGATTAGATTTAAGGTGC | -0.432
3 | TCTCCTAACACATTTGCTCTAT | -0.331
4 | TCTGAATAAAAGAACATCGAAT | -0.719
5 | TTGCTGTTGACACCTCTCTTTT | -1.31
6 | TAATGCTGATCAACGATCCTTG | 0.275
7 | TTGTAGTCGCAGGAGCGCCCGT | -1.23

These sequences were tested against MAPKAPK2 in the same assay as above. Conditions: shRNA.

Row | Sequence | sensor-assay potency score (higher = more potent)
8 | TTTGTTGATTGCATGATCCAAG | -0.653
9 | TTCTCTTTCTGTGAATGCCTGG | -0.0857
10 | TTTTTTATCTTGATCTGCTCGT | 0.773
11 | TTGAAGATCTGCAAAACTTTGC | 0.0666
12 | TTGATTGCATGATCCAAGGGTG | -0.156
13 | TCGTACACATCCACGATCCGTA | 0.149
14 | TTGATCTGCAGGCCGGACTTGA | -0.944
15 | TTTATCTTGATCTGCTCGTAGT | -0.523
16 | TTTTATCTTGATCTGCTCGTAG | 0.563
17 | TTTTTATCTTGATCTGCTCGTA | 0.0929
18 | TCCTCTGATACTTCTGACCATT | -1.62
19 | TTGTAGTCATCGATGATGGCGT | -0.252

These sequences were tested against MAPKAPK5 in the same assay as above. Conditions: shRNA.

Row | Sequence | sensor-assay potency score (higher = more potent)
20 | TATCTGTGAATCCACGACCATT | -1.59
21 | TATGATGCCAGATTTCTCCTTC | 0.745
22 | TTTCTTCGCATATCCTTTGGGA | -0.249
23 | TATTCTTCTAAAATGGAAGTTT | -0.731
24 | TTGCTCTTCTATCACCTGCTTC | -0.717
25 | TAGTCGATCTACTTTATCTGTG | -0.684
26 | TCTGACTCCACTCTTCCTCTGG | 0.0951
27 | ATAATCTGAACTATGTTTGGGT | 0.519
28 | TAACTGGACCACTAATTCCAGC | -1.31
29 | TTAGTCGATCTACTTTATCTGT | -0.383
30 | TTTACACAGACTCTAACTGGAC | -0.371
31 | TTCAATAATCTGAACTATGTTT | -0.32

What follows are sequences tested against MARCH9 in the same assay as above. Conditions: shRNA.

Row | Sequence | sensor-assay potency score (higher = more potent)
32 | TAATTTAGGACCTTCCACTGCT | 0.933
33 | TAGTACTCCTCCTCGTCGCCGT | -0.394
34 | TATGGCAGCAATCTGGACCTTC | -0.025
35 | TAGCAGAGCTCACAGCTCCAGG | -0.864
36 | TTGAAGATGCGGTAGACAGAGG | -1.26
37 | TACTTGAAGTAGCAGAGCTCAC | -1.11
38 | ATACATGCCGTAGCAGATCTGA | -0.925
39 | TGAAAGAGCAGATCCTGTCGTT | 0.563
40 | TGCAAGATTGTATAACCGCAGC | -1.34
